Cycloheximide cs – affects cycloheximide protein synthesis inhibition readout, counter-screen. hit rate 12% among 300,000. cell reporter, cycloheximide protein synthesis inhibition counterscreen. max response, %; in the data active means max response mostly above about 13%, no sharp cut-off; inactive means mostly below about 14%; further: read at 38.3 µM for the half of the compounds with a filed dose
Shiga toxin inh – Shiga toxin inhibition | Vero cells, Shiga toxin protein synthesis inhibition reporter | inhibition, % at 38.7 µM | hit rate 9.2% among 290,000 | AID 2315; in the data active means inhibition mostly above about 28%, no sharp cut-off; inactive means mostly below about 43%
Pf growth 48h – inhibits P. falciparum growth in the first generation, 48 h; P. falciparum luciferase growth in erythrocytes, 48 h; Potency, µM (top dose mostly 28.7 µM), usual class: inhibitors; hit rate 5.9% among 310,000
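Luciferase-expressing P. falciparum in infected erythrocytes (2% hematocrit, 0.1% parasitemia final) in RPMI 1640/0.5% Albumax were exposed to compound for 48 hours at 37 C, 5% CO2; growth read as luminescence.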
Sm TGR inh – inhibitors of Schistosoma mansoni thioredoxin glutathione reductase; Q962Y6; purified TGR, DTNB reduction, TNB absorbance 405 nm; Potency, µM (highest dose often 114 µM), usual class: inhibitors; hit rate 3% among 360,000; AID 485364; further: nearly all actives have a fitted effect of over 60% in size
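First, TGR (20 nM dispensed) and NADPH were mixed with compound. Second, a 15 min room-temperature incubation followed. Third, further NADPH and then DTNB were added to start the reaction. Finally, TNB absorbance was monitored kinetically.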
Pf growth 96h – inhibits malaria parasite growth, 96 h. P. falciparum luciferase reporter growth, 96 h. Potency, µM (top dose mostly 28.7 µM), usual class: inhibitors. hit rate 6.9% among 320,000. AID 504834
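P. falciparum expressing integrated firefly luciferase, in erythrocytes at 2% hematocrit, 0.05% parasitemia, incubated with compounds 96 h at 37 C, 5% CO2. Growth inhibition read as loss of luminescence; two-generation exposure targets delayed-death apicoplast inhibitors.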
NS1 inh – inhibitors of influenza NS1 protein function; AID 2326; Potency, µM (highest dose often 46.1 µM); hit rate 0.4% among 270,000; calls by dose curve; further: actives are rising curves; nearly all actives have a fitted effect of over 50% in size
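Recovery from NS1-induced slow growth read by OD600 in budding yeast switched to galactose assay medium (pH 6.0, -URA) at 1:100 dilution. Compound 23 nl per well; the matching strain lacking NS1 serves as control.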
Large screens that a line does not name were inactive. Rows were chosen to be rich in hits. Some 21% of all compounds tested hit in one or more screens of this group. Unless noted, the call rests on the fitted dose curve; in most records, active means well fitted curve in the direction sought with a large enough effect; inconclusive means small, poorly fitted or top-dose-only effect, or another doubt; inactive means no such curve, though single readings can be large; an effect the other way counts as inactive or inconclusive.

O=C(Nc1ccc2c(c1)OCO2)c1noc2c1CCCCC2	Cycloheximide cs 38.2, Shiga toxin inh 100.8
Cc1cc(/C=N/NC(=O)c2ccc(O)cc2)c(C)n1CC(C)C	Cycloheximide cs 48, Shiga toxin inh 82
CCOc1cc(/C=C/C(=O)NCCc2ccc(S(N)(=O)=O)cc2)ccc1OCC(C)C	Pf growth 48h inconclusive, Pf growth 96h 0.657µM
CCS(=O)(=O)N1Cc2ccccc2CC1C(=O)Nc1cccc(C)c1 (stereo unspecified)	Cycloheximide cs 37, Shiga toxin inh 120 (no result: NS1 inh)
CC(=O)Nc1ccc(S(=O)(=O)NCCc2ccccn2)cc1	none (no result: NS1 inh)
CC(=O)Nc1ccc2oc(-c3ccccc3)nc2c1	Cycloheximide cs 41, Shiga toxin inh 93 (no result: NS1 inh)
Cc1ccc(NC(=O)C(=O)NCC(c2cccnc2)N2CCc3ccccc32)cc1Cl (stereo unspecified)	none (no result: Cycloheximide cs, Shiga toxin inh, Pf growth 48h, Pf growth 96h, NS1 inh)
Cc1cc(-c2cccs2)n[nH]1	none (no result: Pf growth 96h)
COc1cccc(Nc2cc(C)nc3nc(C)nn23)c1	none (no result: Pf growth 48h)
c1ccc(CCn2nnnc2CN2CCc3ccccc32)cc1	Pf growth 48h inconclusive, Sm TGR inh 12.6µM
Cc1nn(C(=O)c2cccs2)c(C)c1CN1C(=O)c2ccccc2C1=O	none (no result: Pf growth 48h, Pf growth 96h)
Cc1ccc(Cl)cc1N1CCN(Cc2cc(=O)n3ccsc3n2)CC1	none
Cn1c2c(c(=O)n(C)c1=O)C(c1cccc(O)c1)CC(=O)N2 (stereo unspecified)	none (no result: Cycloheximide cs, Shiga toxin inh, Pf growth 48h, Pf growth 96h, NS1 inh)
COCC(=O)N(C)c1nnc(-c2ccccn2)s1	Cycloheximide cs 40.7, Shiga toxin inh 56.9
C=Cn1ccnc1P(=S)(c1ccc(N(C)C)cc1)c1nccn1C=C	Pf growth 96h inconclusive
COc1cc2nc(NCCc3ccccc3)n3nc(-c4cccnc4)nc3c2cc1OC	none (no result: Cycloheximide cs, Shiga toxin inh, Pf growth 48h, Pf growth 96h, NS1 inh)
Cc1nn2cc(-c3ccc(Cl)cc3)nc2s1	Cycloheximide cs 58.8, Shiga toxin inh 111.8
CN(C)c1cccc(C(=O)OCC(=O)Nc2ccccc2Cl)c1	Shiga toxin inh 42 (no result: NS1 inh)
COc1ccc(NCc2nnc3n2CCCCC3)c(OC)c1	none (no result: Cycloheximide cs, Shiga toxin inh, Pf growth 48h, Pf growth 96h, NS1 inh)
O=C(Oc1ccc2c(c1)OCC2=O)c1ccccc1	Cycloheximide cs 44.5, Shiga toxin inh active (no result: Pf growth 96h)
O=C(Nc1ccc(F)cc1)c1oc2ccccc2c1NC(=O)C12CC3CC(CC(C3)C1)C2	none (no result: Cycloheximide cs, Shiga toxin inh, Pf growth 48h, Pf growth 96h, NS1 inh)
Cc1ccc(C2=NN(C(=O)CCC(=O)O)C(c3cccs3)C2)cc1 (stereo unspecified)	Pf growth 96h inconclusive
Cc1ccc(C(=O)NCCn2ccc3ccccc32)cc1[N+](=O)[O-]	Cycloheximide cs 35, Shiga toxin inh 80 (no result: NS1 inh)
COc1ccc(S(=O)(=O)NCc2cccs2)cc1	none (no result: Pf growth 48h)
COc1ccc(NC(=O)CN2CCN(c3nc(-c4cccc(OC)c4)cs3)CC2)cc1	Pf growth 48h 8.3µM
CC[C@@]1(c2ccccc2OC)ON(c2ccccc2C(F)(F)F)C1=O	Pf growth 48h 0.59µM, Pf growth 96h inconclusive (no result: Cycloheximide cs, Shiga toxin inh, NS1 inh)
O=C(CCN1CCN(c2ccccc2)CC1)Nc1ccccc1F	none
CC1(C(=O)NC(=S)N(Cc2ccccc2)c2ccccn2)CC1(Cl)Cl (stereo unspecified)	Cycloheximide cs 21.7, Pf growth 96h inconclusive
COc1cccc(C(=O)Nc2ccncc2)c1OC	none (no result: Shiga toxin inh)
N#Cc1nc(-c2ccco2)oc1NCc1ccccc1Cl	Cycloheximide cs 12
O=C(O)CC1(CC(=O)N2CCOCC2)CCCC1	none
CCOc1ccc(/C(O)=C2/C(=O)C(=O)N(c3ncccn3)C2c2ccc(C)cc2)cc1 (stereo unspecified)	none
Cc1ccc(CNc2cc(-c3nn4c(C)nnc4s3)ccc2C)s1	Pf growth 48h 11.7µM, Pf growth 96h inconclusive
O=C(CNc1ccccc1Cl)N/N=C1\CCCc2ccccc21	none
Cc1ccccc1CNC(=O)c1ccc2nc(N3CCOCC3)sc2c1	none
COc1ccc(NC(=O)CCN2C(=O)C3C4CCC(C4)C3C2=O)cc1 (stereo unspecified)	Cycloheximide cs 17, NS1 inh inconclusive
CCc1cccc(N=c2c([N+](=O)[O-])nn(-c3ccc4c(c3)OCCO4)n2O)c1	Shiga toxin inh 71, Sm TGR inh inconclusive (no result: NS1 inh)
COc1ccccc1N1CCN(C(=O)C2CCCCN2S(=O)(=O)c2ccc(C)cc2)CC1 (stereo unspecified)	Pf growth 48h inconclusive

Compound activity (PubChem)
